AHR act: activates the human aryl hydrocarbon receptor. 320,000 tested, 2.5% active. P35869. AHR-responsive luciferase reporter cells, luminescence. activation, % at 5 µM; in the data active means activation above about 47%
AI-2 QS modul: modulators of Vibrio harveyi AI-2 quorum sensing system; activity change, % at 7.5 µM; Vibrio harveyi JMH597 AI-2 luminescence/OD600 ratio, 9 h; active compounds read low; strain lacks LuxN and CqsS sensors; 0 = neutral-control median; 300,000 tested, 0.4% active; in the data active means activity change below about -75%, passing the limit was not always enough;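 further: luminescence divided by OD600 gain over 9 h not by final OD600 alone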
Cardio protect: myocardial damage modulation in H9c2 cells. H9c2 cardiomyocytes, H2O2 injury protection, ATPLite, 2 h. protection from H2O2 cell death, % at 20 µM. 360,000 tested, 0.63% active;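 active means compounds giving at least 50% protection of heart cells from peroxide-induced death in the single-dose screen, raw or plate-pattern-corrected value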
GRIN3A LBD mod: NR3A (human) ligand-binding domain modulation. AID 1259313. Tm shift relative to glycine control, % at 25 µM. NR3A LBD differential scanning fluorimetry, Tm shift; 0% = protein alone, 100% = glycine-bound protein. 340,000 tested, 2.5% active;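 active means melting temperature shift of at least 10% of the positive control shift, at one fixed dose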
SUMO Mot1 rescue: inhibitors of SUMOylation pathway: yeast Mot1-301 growth rescue; S. cerevisiae Mot1-301 growth rescue, ATP luminescence, 38.5C; percent above DMSO median, 100 means doubled; growth rescue, % at 18.8 µM; 320,000 tested, 1% active; AID 2716;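 active means every valid replicate shows activation above 250% relative to neutral control wells; inactive means the rest, any valid replicate at or below 250%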
NTR1 ag: activates human neurotensin receptor 1; P30989; NTR1-U2OS beta-arrestin-GFP spot imaging, agonist mode; activation, % at 20 µM; 330,000 tested, 0.17% active;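 active means activation at or above 40% of the spot to cytoplasm intensity ratio, with at least 20 cells analyzed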
Target sequence (P30989 whole entry, looked up): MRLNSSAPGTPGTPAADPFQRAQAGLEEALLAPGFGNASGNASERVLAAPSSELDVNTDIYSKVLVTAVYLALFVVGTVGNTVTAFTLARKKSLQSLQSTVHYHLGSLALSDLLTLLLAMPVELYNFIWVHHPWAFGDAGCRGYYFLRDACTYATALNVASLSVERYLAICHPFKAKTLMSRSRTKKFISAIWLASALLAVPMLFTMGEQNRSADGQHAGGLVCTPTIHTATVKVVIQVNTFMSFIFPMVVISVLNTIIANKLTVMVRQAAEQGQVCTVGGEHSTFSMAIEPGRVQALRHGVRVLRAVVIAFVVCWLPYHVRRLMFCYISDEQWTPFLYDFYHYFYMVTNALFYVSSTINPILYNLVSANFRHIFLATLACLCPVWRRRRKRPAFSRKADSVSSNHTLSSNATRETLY
Mot1 SUMO dose: yeast SUMO pathway inhibition in dose response. shares compounds with SUMO Mot1 rescue. S. cerevisiae Mot1-301 galactose growth, ATP luminescence, 24 h; -100 = growth of slx-deleted rescue strain. growth activity, percent, % at 42 µM. 2,300 tested, under 10 active. AID 493004;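 active means Signal drops as the depositor expects, and the fitted half-maximal dose is no more than ten times the top valid tested dose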;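 further: more negative values mean stronger growth rescue toward the control strain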
Hits are given with their value; – = inactive; · = no result given; + = active, no number. In the library only some 6.2% were active in any assay of this set; here they are far more common.

SMILES	AHR act	AI-2 QS modul	Cardio protect	GRIN3A LBD mod	SUMO Mot1 rescue	NTR1 ag	Mot1 SUMO dose
COc1c(C)cc(S(=O)(=O)NC2CC(C)(C)NC(C)(C)C2)c(C)c1C	–	–	–	–	687	–	–
COCC(=O)Nc1sc2c(c1C(=O)OC)CCCC2	–	–	–	–	–	–	·
O=C(Nc1cccc(Cl)c1)Nc1cnccn1	–	–	–	–	–	–	·
COc1cc(/C=N/NC(N)=O)cc(Br)c1OCc1ccc(C)cc1	–	–	–	–	–	–	·
CC(=O)c1coc2c1cc(O)c1ccccc12	–	–	–	–	–	–	·
Cc1cc(C)n2nc(SC(C)C(=O)NC3CCCCC3C)nc2n1 (stereo not given)	–	–	–	–	–	–	·
CCn1cc(C(=O)N(C)c2ccc(OC)cc2OC)c2cc(OC)c(OC)cc2c1=O	–	–	–	–	415	–	–
COc1ccccc1CNC(=O)C(C)Sc1ccc(C)cc1 (stereo not given)	–	–	–	–	415.6	–	–
CN(C(=O)COC(=O)c1cc(-c2ccc(Cl)s2)nc2ccccc12)C1CCS(=O)(=O)C1 (stereo not given)	–	–	–	–	511	–	–
CCc1nc2c(OCc3ccccc3C)cccn2c1N(C)C(=O)C1CC1	·	·	–	·	·	·	·
Cc1cc2cc(CNC(=S)NC3CCCCC3)ccc2[nH]1	–	–	–	–	–	–	·
Cc1ccc(NC2CC(=O)N(c3ccc(N4CCCCC4)cc3)C2=O)cc1 (stereo not given)	–	–	–	–	680	–	–
CC(C(=O)NCc1ccccc1Cl)N1C(=O)c2ccccc2C1=O (stereo not given)	–	–	–	–	–	–	·
CC1=Nc2ccccc2/C1=C\c1nc(-c2ccccc2)oc1O	–	–	–	10	623	–	–
O=C(COc1cnc2ccccc2n1)NCCC1=CCCCC1	–	–	–	–	+	–	–
COc1ccc(/C=N/n2nnnc2N)c(OC)c1	·	–	–	–	–	–	·
CCc1nn(C)c(N)c1C	–	–	–	–	392	–	–
c1ccc(-c2nnc(SCc3ccncc3)o2)cc1	·	·	–	·	·	·	·
Cc1nnc(SCC(=O)NCc2ccccc2Cl)[nH]c1=O	–	–	–	–	+	–	–
O=C(O)c1cc(-c2cccc([N+](=O)[O-])c2)n[nH]1	–	–	–	–	–	–	·
Clc1cccc(-c2ccc(C3Nc4cccc5cccc(c45)N3)o2)c1	–	·	–	–	–	–	·
NC(=O)N/N=C/c1sc(N2CCCCC2)nc1-c1cccs1	–	–	–	–	–	–	·
COc1ccc(-c2ccccc2)cc1NC(=O)c1cccs1	–	·	–	–	–	–	·
CN(C(=O)C1CCCO1)c1nnc(-c2cnccn2)s1 (stereo not given)	–	–	–	–	519	–	–
C(=N/Nc1nc(-c2ccccc2)cc(-c2ccccc2)n1)/c1cccnc1	–	–	–	–	–	–	·
SMILES	AHR act	AI-2 QS modul	Cardio protect	GRIN3A LBD mod	SUMO Mot1 rescue	NTR1 ag	Mot1 SUMO dose
O=C(Cn1c(NCCCO)nc2ccccc21)c1ccc(F)cc1	–	·	–	–	–	–	·
O=C(Cn1cnc2ccccc2c1=O)c1ccc(OC(F)F)cc1	–	–	–	–	513	–	–
O=C(/C(=N\Nc1ccc(Br)cc1)Sc1nnnn1-c1ccccc1)c1ccccc1	–	–	–	20.1	739.3	–	–
CCN(CC(=O)NCc1ccc(Cl)cc1)C(=O)/C=C/c1ccc(C#N)cc1	–	–	–	–	821	–	–
CCOC(=O)C1CCCN(C(=O)c2ccc(F)c(C)c2)CC1 (stereo not given)	·	·	–	·	·	·	·
COc1ccc2[nH]c(=O)c(CN(C(=O)c3ccccn3)c3ccccc3)cc2c1	–	–	–	–	+	–	–
COc1ccc(Cl)cc1S(=O)(=O)NC(C)c1cnn(-c2ccccn2)c1C (stereo not given)	·	·	–	·	·	·	·
O=C(O)C1(c2ccccc2)CCN(S(=O)(=O)c2cccc(Cl)c2)CC1	–	·	–	–	–	–	·
Cc1cccc(NC(=S)NCc2ccco2)c1C	–	–	–	–	619	–	–
CCN(C(=S)NCCOC)c1cccc2ccccc12	–	–	–	–	418	–	–
COc1ccc(NC(=O)CN2C(=O)c3ccccc3S2(=O)=O)cc1OC	–	–	–	–	404	–	–
COCCN1C(=O)/C(=C/c2cc3c(cc2Br)OCO3)NC1=S	–	–	–	–	603	–	–
Cc1cccc(OCCNC(=O)CCNS(=O)(=O)c2ccc3ccccc3c2)c1	–	·	–	–	–	–	·
CC1(C)C2CC[C@]3(C)C(CC=C4[C@@H]5C[C@@](C)(CO)[C@@H](O)C[C@]56C[C@@H](OC6=O)[C@]43C)[C@@]2(C)CC[C@@H]1O (stereo not given in full)	–	–	–	–	369	–	–
COC(=O)CC1(CC(N)=O)SCCS1	·	·	–	–	·	·	·
COc1ccc(-c2nnc(-c3cc4c(ccc5ccccc54)oc3=O)o2)cc1	–	–	–	–	574	–	–
O=C(CCCC(=O)N(CC(=O)NC1CCCC1)c1cccc(F)c1)Nc1ccccn1	–	–	–	–	362	–	–
O=c1/c(=C/c2ccco2)sc2nc(-c3ccccc3Br)nn12	–	·	–	–	381.3	–	–
CCC(=O)Nc1ccc(C(=O)CSc2nc3ccc(C)cc3[nH]2)cc1	–	–	–	–	–	·	·
CC1(C)CCC(=O)N2CC[C@H]3C[C@H](OC(=O)Nc4ccc(Br)cc4)C[C@@H]1[C@H]32	–	–	–	–	805	–	–
COc1ccc(NC(=O)CCC(=O)Nc2nnc(C(F)(F)F)s2)c(OC)c1	–	–	–	–	820	–	–
COc1ccc(N2C(=O)CC(N(C)CCc3ccc(OC)c(OC)c3)C2=O)cc1 (stereo not given)	–	–	–	–	–	–	·
Cc1ccc(-c2cc(-c3ccccc3)no2)c(O)c1	–	–	–	–	–	·	·
CS(=O)(=O)NCc1ccc(C(=O)NC2CCCCC2)cc1	–	–	–	–	617	–	–
O=C(c1cc(F)c(F)cc1Cl)N1CCN(S(=O)(=O)c2cccs2)CC1	·	·	–	–	·	–	·
CCOc1ccc(S(=O)(=O)N2CCC(C(=O)N3CCN(c4ccccc4)CC3)CC2)cc1	–	–	–	–	487	–	–
Cc1occc1-c1nnc(SCC(=O)N2CCN(c3ccccc3)CC2)n1C	–	–	–	–	495	–	–

High-throughput results (PubChem)
